Experimental findings from PubChem BioAssay are described below.

The source made the active and inactive calls.

The subject of assay [1] is Plasmodium falciparum Sir2 (PF13_0152, Sir2A). The assay is described as follows: pfSir2 binders on small-molecule microarrays, primary screen, biochemical, small-molecule microarray, 635 nm fluorescence (AID 1098).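 Note: score merges spot fluorescence intensity with its signal-to-noise ratio.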 To be noted: small-molecule microarray binding, fluorescence 635 nm; higher = more signal.
A short description of assay [2]: small-molecule microarray binders of probe aDKK1, primary screen, biochemical, biotinylated probe, 635/667 nm fluorescence (AID 1099).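 Note: score merges 667nm spot fluorescence with signal to noise across triplicate slides.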 To be noted: higher = more signal.
Assay [3] can be described thus: small-molecule microarray binders of probe aCHRDL2, primary screen, biochemical, biotinylated probe, 635/667 nm fluorescence (AID 1100). To be noted: higher = more signal.
A short description of assay [4]: splicing luciferase reporter signal modulators, primary screen, spliceosome inhibition project, cell-based, HEK293, splice +/- reporter (AID 1101).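 Note: HEK293 cells carrying a splicing-competent luciferase reporter gene; test concentration not given here.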 To be noted: luminescence, 24 h, higher = more signal, called active from +8 up or from −8 down. In general terms: A reporter such as luciferase makes a cellular process visible.
Assay [5] addresses Fibroblast growth factor 10 (Homo sapiens) (UniProt O15520). The assay is described as follows: FGF10 binders on small-molecule microarrays, primary screen, biochemical, small-molecule microarray, 635 nm fluorescence (AID 1102). To be noted: FGF10 binding, fluorescence 635 nm, higher = more signal.
Assay [6] has as its system glycogen synthase kinase-3 (GSK3A per assay name; protocol says GSK3B). The assay is described as follows: GSK3 binders on small-molecule microarrays, primary screen, biochemical, small-molecule microarray, 635 nm fluorescence, GSK3A (AID 1103). Note: the record names both GSK3A and GSK3B. To be noted: small-molecule microarray binding, fluorescence 635 nm; higher = more signal.
Assay [7] deals with Epidermal growth factor receptor (Homo sapiens) (UniProt P00533). The assay is described as follows: EGFR binders on small-molecule microarrays, primary screen, biochemical, small-molecule microarray, 635 nm fluorescence (AID 1104).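 Note: score merges 667 nm emission intensity with spot signal to noise over triplicate slides.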 To be noted: EGFR binding, higher = more signal.
Chain of Epidermal growth factor receptor (Homo sapiens) (P00533 whole entry, looked up): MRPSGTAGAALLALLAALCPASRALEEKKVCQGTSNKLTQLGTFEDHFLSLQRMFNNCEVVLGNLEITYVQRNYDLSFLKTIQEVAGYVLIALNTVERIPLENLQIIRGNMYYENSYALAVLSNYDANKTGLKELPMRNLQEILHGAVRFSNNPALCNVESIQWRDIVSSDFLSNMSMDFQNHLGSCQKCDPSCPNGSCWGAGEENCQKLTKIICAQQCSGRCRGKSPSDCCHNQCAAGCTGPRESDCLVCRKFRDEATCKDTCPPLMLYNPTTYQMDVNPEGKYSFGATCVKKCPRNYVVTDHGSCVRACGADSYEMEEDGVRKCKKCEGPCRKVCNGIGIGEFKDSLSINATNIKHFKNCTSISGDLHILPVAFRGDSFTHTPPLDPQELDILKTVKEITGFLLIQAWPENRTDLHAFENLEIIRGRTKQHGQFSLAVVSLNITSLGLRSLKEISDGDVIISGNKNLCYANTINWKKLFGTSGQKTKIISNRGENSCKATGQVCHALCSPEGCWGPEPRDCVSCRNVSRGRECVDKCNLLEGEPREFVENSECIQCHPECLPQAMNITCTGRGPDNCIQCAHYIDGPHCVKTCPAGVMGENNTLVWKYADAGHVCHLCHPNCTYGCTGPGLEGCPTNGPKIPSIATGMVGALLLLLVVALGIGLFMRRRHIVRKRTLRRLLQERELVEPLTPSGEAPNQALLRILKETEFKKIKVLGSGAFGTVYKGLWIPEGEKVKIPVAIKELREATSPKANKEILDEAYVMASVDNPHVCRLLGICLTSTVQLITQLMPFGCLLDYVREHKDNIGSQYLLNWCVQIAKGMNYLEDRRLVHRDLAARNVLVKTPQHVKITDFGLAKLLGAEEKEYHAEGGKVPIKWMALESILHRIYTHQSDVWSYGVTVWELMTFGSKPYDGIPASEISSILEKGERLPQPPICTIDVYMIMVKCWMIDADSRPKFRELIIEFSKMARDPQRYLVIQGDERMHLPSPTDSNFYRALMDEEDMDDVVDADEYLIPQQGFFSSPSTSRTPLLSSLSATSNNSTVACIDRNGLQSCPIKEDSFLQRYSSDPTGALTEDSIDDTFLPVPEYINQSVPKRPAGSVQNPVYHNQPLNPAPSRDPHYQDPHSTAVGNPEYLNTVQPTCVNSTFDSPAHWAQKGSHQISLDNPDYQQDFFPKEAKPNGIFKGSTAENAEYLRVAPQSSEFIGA
Assay [8] deals with Follistatin-related protein 3 (Homo sapiens) (UniProt O95633). The assay is described as follows: FSTL3 binders on small-molecule microarrays, primary screen, biochemical, small-molecule microarray, 635 nm fluorescence (AID 1105).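 Note: score merges emission near 667 nm and signal to noise per printed spot across three slides.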 To be noted: FSTL3 binding, higher = more signal.
Chain of Follistatin-related protein 3 (Homo sapiens) (O95633 whole entry, looked up): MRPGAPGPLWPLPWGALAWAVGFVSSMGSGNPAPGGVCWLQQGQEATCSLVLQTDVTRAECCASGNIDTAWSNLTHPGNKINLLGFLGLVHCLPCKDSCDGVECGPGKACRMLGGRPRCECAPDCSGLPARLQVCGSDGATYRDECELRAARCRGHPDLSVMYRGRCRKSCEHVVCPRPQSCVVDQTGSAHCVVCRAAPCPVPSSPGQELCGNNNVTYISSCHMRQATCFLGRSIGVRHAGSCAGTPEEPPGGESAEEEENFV
Assay [9] concerns the target Dickkopf-related protein 1 (Homo sapiens) (UniProt O94907). The assay is described as follows: DKK1 binders on small-molecule microarrays, primary screen, biochemical, small-molecule microarray, 635 nm fluorescence scan (AID 1106).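 Note: score merges emission near 667 nm with signal to noise over three replicate slides.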 To be noted: DKK1 binding, higher = more signal.
Assay [10] concerns Inhibin beta A chain (activin A). The assay is described as follows: INHBA (activin A) binders on microarrays, primary screen, biochemical, small-molecule microarray, 635 nm fluorescence scan (AID 1107).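 Note: mouse activin A protein probed at 4.33 µg/mL on printed slides; score merges bound-protein fluorescence near 667 nm with spot signal-to-noise.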 To be noted: small-molecule microarray binding, higher = more signal.
The subject of assay [11] is Human papillomavirus type 1a protein E7 (residues 44-93). The assay is described as follows: HPV1a E7 fragment binders on microarrays, primary screen, biochemical, small-molecule microarray, residues 44-93, 635 nm fluorescence (AID 1108).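 Note: E7 fragment applied at 1 µg/mL in TBST for 1 h at 4 C; score combines spot fluorescence with its signal to noise ratio.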 To be noted: small-molecule microarray binding, fluorescence 635 nm; higher = more signal.
Assay [12] in a line: modulators of HCV replicon luciferase signal, primary screen, HCV replication inhibitor project, Huh7 cells, luciferase reporter (AID 1109).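 Note: huh7 hepatoma cells harbouring a luciferase neomycin HCV replicon reporter; luciferase luminescence as measure of HCV replicon replication; test concentration not given here.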 To be noted: 48 h, higher = more signal. On the technique in general: A replicon is a self-replicating genome or part of one, used to study replication in cells.
Assay [13] addresses Left-right determination factor 2 (Homo sapiens) (UniProt O00292). The assay is described as follows: LEFTY2 binders on small-molecule microarrays, primary screen, biochemical, small-molecule microarray, 635 nm fluorescence scan (AID 1110). To be noted: LEFTY2 binding, higher = more signal.
Assay [14] concerns the target Calmodulin-1 (Homo sapiens) (UniProt P0DP23). The assay is described as follows: CALM1 binders on microarrays, EGTA buffer, profiling panel, biochemical, small-molecule microarray, Cy5-labelled CALM1 (AID 1111).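 Note: labelled calmodulin applied in Tris saline Tween buffer holding calcium plus EGTA and DTT.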 To be noted: Cy5-CALM1 binding fluorescence, higher = more signal.
The target is the same in assay [15]. The assay is described as follows: calcium-bound CALM1 binders on microarrays, profiling panel, artefact control for SMM control-protein annotation, biochemical, small-molecule microarray, Cy5-labelled CALM1, plus calcium (AID 1112).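 Note: score merges spot fluorescence with signal to noise from triplicate slides.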 To be noted: Cy5-CALM1 binding fluorescence, higher = more signal.
A short description of assay [16]: small-molecule microarray binders of probe aWnt5a, primary screen, biochemical, biotinylated probe, 635/667 nm fluorescence (AID 1113).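 Note: score merges 667 nm fluorescence intensity with signal-to-noise per printed feature.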 To be noted: higher = more signal.
The nature of assay [17]: small-molecule microarray binders of probe aShh, primary screen, biochemical, biotinylated probe, 635/667 nm fluorescence (AID 1114).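 Note: probe is biotin-labelled aShh protein from a stem cell growth factor screen; measures binding of labelled protein to compounds printed on the slide; score merges feature fluorescence at 667 nm with signal-to-noise.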 To be noted: higher = more signal.
A short description of assay [18]: small-molecule microarray binders of probe aNog, primary screen, biochemical, biotinylated probe, 635/667 nm fluorescence (AID 1115).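 Note: probe is biotinylated aNog protein used at 0.15 µg/mL for 1 h at 4 C; z-score combines 667 nm fluorescence of each spot with its signal to noise.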 To be noted: higher = more signal.
Assay [19] deals with Torsin-1A-interacting protein 1 (Homo sapiens) (UniProt Q5JTV8). The assay is described as follows: LAP1 binders from COS7 cell lysate, primary screen, small-molecule microarray, 635/667 nm fluorescence (AID 1116). To be noted: COS7-hLAP1 lysate binding, 635 nm fluorescence, higher = more signal.
Chain of Torsin-1A-interacting protein 1 (Homo sapiens) (Q5JTV8 whole entry, looked up): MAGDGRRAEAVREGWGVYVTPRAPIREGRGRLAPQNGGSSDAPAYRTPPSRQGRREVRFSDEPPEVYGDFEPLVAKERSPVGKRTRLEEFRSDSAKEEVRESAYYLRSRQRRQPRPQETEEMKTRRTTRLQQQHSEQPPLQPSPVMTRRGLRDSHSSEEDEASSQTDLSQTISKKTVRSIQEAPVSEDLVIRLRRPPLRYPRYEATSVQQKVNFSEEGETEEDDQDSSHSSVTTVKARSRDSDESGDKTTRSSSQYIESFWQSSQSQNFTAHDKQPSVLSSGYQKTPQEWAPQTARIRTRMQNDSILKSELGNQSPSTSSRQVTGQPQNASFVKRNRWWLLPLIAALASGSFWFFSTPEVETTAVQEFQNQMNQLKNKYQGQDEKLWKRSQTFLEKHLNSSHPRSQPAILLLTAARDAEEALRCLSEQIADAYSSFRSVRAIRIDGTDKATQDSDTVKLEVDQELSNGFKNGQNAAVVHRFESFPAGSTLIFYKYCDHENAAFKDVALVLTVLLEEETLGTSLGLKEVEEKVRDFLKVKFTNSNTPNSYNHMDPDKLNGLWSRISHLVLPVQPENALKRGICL
Assay [20] deals with Alpha-bungarotoxin (Bungarus multicinctus) (UniProt P60615). The assay is described as follows: alpha-bungarotoxin binders on microarray, profiling panel, artefact control for SMM control protein annotation, biochemical, small-molecule microarray, Alexa647 label, 635/667 nm fluorescence (AID 1117). To be noted: alpha-BTX-A647 binding fluorescence, higher = more signal.
Chain of Alpha-bungarotoxin (Bungarus multicinctus) (P60615 whole entry, looked up): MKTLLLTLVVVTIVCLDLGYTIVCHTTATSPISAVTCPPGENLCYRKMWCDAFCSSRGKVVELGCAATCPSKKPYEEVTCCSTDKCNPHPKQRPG

Chain of Dickkopf-related protein 1 (Homo sapiens) (O94907 whole entry, looked up): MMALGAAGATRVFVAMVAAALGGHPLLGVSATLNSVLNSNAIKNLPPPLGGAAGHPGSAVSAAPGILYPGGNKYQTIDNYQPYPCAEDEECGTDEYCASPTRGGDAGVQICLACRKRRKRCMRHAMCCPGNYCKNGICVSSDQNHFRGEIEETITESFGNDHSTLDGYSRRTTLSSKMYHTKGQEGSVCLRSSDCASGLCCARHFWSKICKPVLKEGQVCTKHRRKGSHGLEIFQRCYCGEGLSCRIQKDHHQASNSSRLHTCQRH
Chain of Left-right determination factor 2 (Homo sapiens) (O00292 whole entry, looked up): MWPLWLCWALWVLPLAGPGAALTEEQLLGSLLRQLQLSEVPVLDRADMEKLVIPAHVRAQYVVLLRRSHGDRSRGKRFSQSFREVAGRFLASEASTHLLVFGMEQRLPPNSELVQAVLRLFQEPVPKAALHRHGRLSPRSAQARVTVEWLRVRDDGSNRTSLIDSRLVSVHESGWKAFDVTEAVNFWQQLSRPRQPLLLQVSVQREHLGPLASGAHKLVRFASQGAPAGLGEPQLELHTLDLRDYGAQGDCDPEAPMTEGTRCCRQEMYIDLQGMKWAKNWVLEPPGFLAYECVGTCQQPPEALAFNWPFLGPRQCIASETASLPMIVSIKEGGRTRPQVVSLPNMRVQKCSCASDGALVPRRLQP
Chain of Fibroblast growth factor 10 (Homo sapiens) (O15520 whole entry, looked up): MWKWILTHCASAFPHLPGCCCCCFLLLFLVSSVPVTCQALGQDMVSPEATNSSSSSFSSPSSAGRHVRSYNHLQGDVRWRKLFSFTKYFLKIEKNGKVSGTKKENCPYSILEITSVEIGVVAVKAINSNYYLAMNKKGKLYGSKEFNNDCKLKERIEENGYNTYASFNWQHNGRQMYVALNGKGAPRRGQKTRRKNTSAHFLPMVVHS

For the compound `C=C(/C=C\CNS(=O)(=O)c1ccc(C)cc1)[C@H](O)[C@H]1CCCN1S(=O)(=O)c1ccccc1[N+](=O)[O-]`, the composite z-score in assay [1] is 0.0251; in [2] it was -0.142; in assay [3], -0.55; in assay [5], 0.598; in assay [6], 0.215; in assay [7], 0.629. Further, the composite z-score in [8] was 0.122; in assay [9], 0.524; in [10], 0.509; in assay [11], -0.251; in [13] it was 0.318; in [14], -0.337. The composite z-score in assay [15] was -0.477; in assay [16] it was -0.0405; in [17], -0.138; in [18], -0.219; in assay [19], 0.612; in assay [20], 0.293. For the same compound, the z-score in [4] was -0.465 (inactive); in assay [12] it was -3.55.

For `CCCC1(C(=O)OC)C=C2C(=C(C(C)C)C(=O)C2C)CN1` (stereo not given), the composite z-score in [1] was -0.129; in assay [2], 0.759; in [3] it was 0.813; in [5] it was -0.474; in [6], -1.63; in assay [7] it was -0.648. The composite z-score is -0.911 in assay [8]; -0.724 in [9]; 1.17 in assay [10]; -0.311 in assay [11]; -0.557 in assay [13]; 0.312 in assay [14]. Moreover, the composite z-score in assay [15] is 0.771; in assay [16], 0.0375; in assay [17], 0.381; in [18], 0.658; in assay [19], 2.29; in assay [20] it was -0.593. For the same compound, the z-score in [4] is 1.44 (inactive); in assay [12] it was -0.808.

`C=C[C@@H](CO)NS(=O)(=O)c1ccc(Br)cc1`: the composite z-score in assay [1] was -1.62; in assay [2], -0.267; in assay [3], -0.0866; in assay [5], -0.398; in assay [6] it was -0.986; in assay [7], -0.288. For the same compound, the composite z-score in assay [8] was -0.459; in assay [9] it was -0.0213; in assay [10], 0.733; in assay [11], -1.71; in [13] it was -0.671; in assay [14], -1.05. Moreover, the composite z-score is -0.453 in assay [15]; -0.208 in [16]; -0.153 in [17]; -0.158 in assay [18]; 0.127 in assay [19]; -0.796 in assay [20]. The z-score is -0.774 (inactive) in assay [4] and 0.0931 in [12].

For `CCCC[C@@H](O)C1=C(C)Cn2c(=O)n(-c3ccccc3)c(=O)n2[C@H]1CO`, the composite z-score in assay [1] is -0.0833; in [2], -0.526; in assay [3], -0.487; in assay [5], 0.132; in assay [6], -0.349; in assay [7] it was 0.0431. In addition, the composite z-score in assay [8] was -0.265; in [9], 0.0869; in assay [10], 0.146; in assay [11] it was -0.867; in assay [13] it was 0.0031; in assay [14] it was -0.737. Besides, the composite z-score in assay [15] was -0.122; in assay [16], -0.117; in assay [17], -0.221; in assay [18] it was 0.115; in [19], 0.105; in assay [20] it was -0.409. In addition, the z-score in assay [4] was -1 (inactive); in assay [12] it was 0.384.

As for `CC1CC/C=C\[C@H]2OC34C=CCN(CCN5CCOCC5)C(=O)[C@H]3N(C(CO)C(C)C)C(=O)[C@@H]4C2C(=O)O1` (stereo not given in full), the composite z-score was 1.5 in assay [1]; -0.155 in assay [2]; 0.0473 in [3]; -0.268 in [5]; 0.169 in assay [6]; -0.31 in assay [7]. Moreover, the composite z-score is -0.239 in assay [8]; -0.112 in assay [9]; 1.17 in assay [10]; 0.0179 in assay [11]; -0.0839 in assay [13]; -0.388 in [14]. Also, the composite z-score in assay [15] is -1.05; in assay [16], -0.105; in [17] it was 0.0469; in assay [18], -0.126; in assay [19], -0.46; in assay [20], -0.157. Besides, the z-score in assay [4] was -0.192 (inactive); in [12], -0.278.
